Measurements: PubChem BioAssay (NCATS)
“And” between values parts separate entries of the source, which are not always exact repeats. Equal entries are not always repeated. Results filed as inconclusive are left out. The source made the active and inactive calls. Unless noted, calls follow the shape of the dose curve; as a rule, active = well fitted curve in the direction sought with a large enough effect; inconclusive = small, poorly fitted or top-dose-only effect, or another doubt; inactive = no such curve, though single readings can be large; an effect the other way counts as inactive or inconclusive.

Columns and labels:
[1] = target: Arylsulfatase A (Homo sapiens) (UniProt P15289); assay: qHTS screen for enhancers of Arylsulfatase A (ASA1): LOPAC Validation Assay (AID 720538)
Chain of Arylsulfatase A (Homo sapiens) (P15289 whole entry, looked up): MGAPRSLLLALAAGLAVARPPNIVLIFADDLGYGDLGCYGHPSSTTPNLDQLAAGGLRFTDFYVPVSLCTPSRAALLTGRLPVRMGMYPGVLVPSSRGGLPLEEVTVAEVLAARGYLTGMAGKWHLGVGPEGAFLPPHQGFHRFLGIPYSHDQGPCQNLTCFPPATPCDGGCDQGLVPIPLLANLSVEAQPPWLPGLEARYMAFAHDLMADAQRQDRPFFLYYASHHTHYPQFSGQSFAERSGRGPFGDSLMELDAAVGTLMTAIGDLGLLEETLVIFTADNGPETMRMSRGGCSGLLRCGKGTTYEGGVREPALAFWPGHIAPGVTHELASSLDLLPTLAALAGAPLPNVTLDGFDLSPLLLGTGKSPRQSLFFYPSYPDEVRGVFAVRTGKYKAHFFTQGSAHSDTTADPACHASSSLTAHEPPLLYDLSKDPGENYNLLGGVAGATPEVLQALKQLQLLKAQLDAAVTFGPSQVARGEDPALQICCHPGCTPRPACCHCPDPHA
In short: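 SV40-transformed skin fibroblasts from an MLD patient (ASA-I179S) were treated with compounds for 48h at 37 degree C, then lysed with 0.5mM pNCS final substrate for 14h at room temperature; NaOH stop, fluorescence read (Ex=525 nm; Em=598 nm).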

[2] = qHTS for compounds that reverse cellular toxicity of Amyloid beta (A-beta) peptide in yeast: LOPAC Validation Assay (AID 720559);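 also: plate controls were DMSO for no effect and equimolar ferric chloride plus clioquinol rescue for full effect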
In short: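 Yeast cells expressing toxic A-beta were combined with pinned compounds in growth medium and incubated 48 hr at 30 C. Growth was read as absorbance at 600 nm and normalized to DMSO and to an equimolar FeCl3/clioquinol positive control.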

[3] = qHTS for Activators of Parkin Expression: LOPAC Validation Assay (NLuc Reporter) (AID 720572)
In short: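 NLuc signal, read 10 min after reagent and following a prior FLuc read, is normalized to DMSO (0) and positive controls (100%). Cells: neuronal Parkin-promoter coincidence reporter line; compounds tested 7-point, 24 h, 37 C, 5% CO2.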

[4] = qHTS for Activators of Parkin Expression: LOPAC Validation Assay (FLuc Reporter) (AID 720573; also: potency is read from the fitted curve at half-maximal effect)
In short: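 Neuronal cell line stably carrying FLuc/NLuc coincidence reporter under Parkin promoter; cells plated 24 h, then compounds added in 7-point dose response for 24 h at 37 C. FLuc luminescence read; normalized to DMSO and positive control (100%).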

[5] = qHTS assay for small molecule agonists of the antioxidant response element (ARE) signaling pathway measured by Nrf2-dependant transcriptional activity (AID 720636; active = well fitted curve in the direction sought with a large enough effect in the repeat runs; an effect the other way counts as inactive or inconclusive; also: % of control where 0% means no effect)
In short: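 ARE-luc HepG2 cells carrying an Nrf2-responsive luciferase reporter, in medium with 1% dialyzed FBS, exposed to compound for 16 hr at 37 C, 5% CO2. Luminescence read 30 min after ONE-Glo addition.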

[6] = qHTS assay for small molecule antagonists of the retinoid-related orphan receptor gamma (ROR-gamma) signaling pathway - cell viability counter screen (AID 720652; active = well fitted curve in the direction sought with a large enough effect in the repeat runs; an effect the other way counts as inactive or inconclusive;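 also: CHO reporter cells with doxycycline-induced ROR-gamma expression; series mostly up to about 92 µM; compound exposure lasted 16 hr before ATP read; % is scaled to controls: 0 for no effect and ±100 for the full control effect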)
In short: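 ATP-based viability readout in the ROR-gamma reporter CHO cells after 16 hr compound exposure under doxycycline induction.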

[7] = qHTS assay for small molecule agonists of the antioxidant response element (ARE) signaling pathway measured by Nrf2-dependant transcriptional activity - cell viability counter screen (AID 720653; active = well fitted curve in the direction sought with a large enough effect in the repeat runs; an effect the other way counts as inactive or inconclusive; also: potency is read from the fitted curve at half-maximal effect; as to max response: % is scaled to controls: 0 for no effect and ±100 for the full control effect); conditions: ARE-bla HepG2 viability, CellTiter-Glo ATP luminescence, 16 h; max response: hits give low values
In short: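 ARE-bla HepG2 cells treated with compounds for 16 h at 37C; this counter screen measures viability as intracellular ATP by CellTiter-Glo luminescence after 30 min at room temperature.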

[8] = target: T1, Hexokinase-4 (Homo sapiens) + Glucokinase regulatory protein (Homo sapiens) (UniProt P35557+Q14397); assay: qHTS assay for inhibitors of recombinant human GCK-GKRP interaction: Diaphorase-coupled assay (AID 743205); also: potency is read from the fitted curve at half-maximal effect
T1 sequence (P35557 whole entry, looked up): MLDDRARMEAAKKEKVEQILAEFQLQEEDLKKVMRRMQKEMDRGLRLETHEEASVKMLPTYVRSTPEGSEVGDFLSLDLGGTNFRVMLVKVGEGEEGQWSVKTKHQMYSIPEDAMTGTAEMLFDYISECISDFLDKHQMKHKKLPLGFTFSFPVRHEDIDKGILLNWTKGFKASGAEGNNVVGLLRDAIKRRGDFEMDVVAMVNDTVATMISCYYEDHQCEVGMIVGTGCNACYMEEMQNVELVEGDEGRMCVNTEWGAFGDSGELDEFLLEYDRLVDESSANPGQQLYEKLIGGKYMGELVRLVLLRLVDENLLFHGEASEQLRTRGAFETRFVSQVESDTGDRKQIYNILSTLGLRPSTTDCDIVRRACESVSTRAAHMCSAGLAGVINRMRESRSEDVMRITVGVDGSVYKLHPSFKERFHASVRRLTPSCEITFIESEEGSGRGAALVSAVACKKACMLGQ
T1 sequence (Q14397 whole entry, looked up): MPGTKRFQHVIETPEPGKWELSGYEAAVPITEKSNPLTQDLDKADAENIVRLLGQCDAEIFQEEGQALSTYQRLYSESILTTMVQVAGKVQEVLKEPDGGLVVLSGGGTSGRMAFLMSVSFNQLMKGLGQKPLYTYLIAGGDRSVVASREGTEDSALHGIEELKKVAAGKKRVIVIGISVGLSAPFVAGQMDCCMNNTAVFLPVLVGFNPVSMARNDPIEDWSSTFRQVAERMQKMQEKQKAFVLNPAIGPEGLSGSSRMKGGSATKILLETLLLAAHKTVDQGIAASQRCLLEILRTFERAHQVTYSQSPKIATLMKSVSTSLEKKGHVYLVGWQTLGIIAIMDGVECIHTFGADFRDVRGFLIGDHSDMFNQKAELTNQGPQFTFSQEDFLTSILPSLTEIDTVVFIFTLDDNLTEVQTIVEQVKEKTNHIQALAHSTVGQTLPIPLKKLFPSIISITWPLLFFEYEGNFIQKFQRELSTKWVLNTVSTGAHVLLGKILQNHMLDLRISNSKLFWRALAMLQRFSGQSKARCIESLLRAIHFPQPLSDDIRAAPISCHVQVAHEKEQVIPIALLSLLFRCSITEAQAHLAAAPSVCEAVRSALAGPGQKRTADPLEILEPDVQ
In short: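 GST-GCK (10 nM) with FLAG-GKRP (10 nM), 5 mM glucose and 0.4 mM ATP in pH 7.6 Hepes; compounds preincubated 20 min with substrate. G6PDH/diaphorase coupling converts resazurin to resorufin, read kinetically (ex 525/em 590 nm) for 30 min.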

[9] = target: T1, Hexokinase-4 (Homo sapiens) + Glucokinase regulatory protein (Homo sapiens); assay: qHTS assay for inhibitors of recombinant human GCK-GKRP interaction: ADP-Glo assay (AID 743206); also: potency is read from the fitted curve at half-maximal effect
In short: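 Pin-transferred compounds meet a 15 nM GST-GCK/15 nM FLAG-GKRP/2 uM S6P mix (dispense concentrations). ATP is then added to 0.4 mM final with 5 mM glucose, and the reaction runs 60 min at room temperature. ADP is quantified luminescently.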

[10] = qHTS for small molecule inhibitors of Yes1 kinase: Counter Assay (AID 686950);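 also: no kinase present so only ADP-Glo detection of a fixed ADP amount is tested; luminescence from ADP-Glo reporting ADP in a fixed ATP and ADP mixture; series mostly up to about 77 µM; 0% = DMSO wells with ATP plus ADP and -100% = ATP-only wells without ADP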
In short: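 No kinase present; 0.08 mM ATP + 0.02 mM ADP in 50 mM Tris pH 7.5, 10 mM MgCl2, 150 mM NaCl, 1 mM DTT; 20 min compound preincubation, 60 min RT, ADP-Glo luminescence, normalized to ATP/ADP (max) and ATP-only (min).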

NCCS(=O)(=O)O
inactive: Potency [1] | outcome [2] | outcome [3] | Potency [4] | outcome [5] | Potency [6] | max response [7] 5.47% | Potency [8] | Potency [9]

Cc1ccc(-c2cc(C(F)(F)F)nn2-c2ccc(S(N)(=O)=O)cc2)cc1
inactive: outcome [10] | outcome [5] | max response [7] -0.182%

O=c1c(O)c(-c2ccc(O)c(O)c2)oc2cc(O)cc(O)c12
inactive: outcome [10] | outcome [2] | Potency [8] | Potency [9]

COc1ccc(CCN(C)CCCC(C#N)(c2ccc(OC)c(OC)c2)C(C)C)cc1OC (configuration not stated)
inactive: outcome [10] | outcome [3] | Potency [4] | outcome [5] | Potency [6] | max response [7] -18% | Potency [8] | Potency [9]

CN1CCN(C2=Nc3cc(Cl)ccc3Nc3ccccc32)CC1
inactive: Potency [1] | outcome [2] | outcome [3] | Potency [4]

O=C(CCCN1CCC(O)(c2ccc(Cl)cc2)CC1)c1ccc(F)cc1
inactive: Potency [1] | outcome [2] | outcome [3] | Potency [4] | outcome [5] | max response [7] -9.04%

Cn1ccc2cc3c(cc21)CCN3C(=O)Nc1cccnc1
inactive: outcome [10] | outcome [2] | outcome [3] | Potency [8] | Potency [9]

CN(C)C(=N)N=C(N)N
inactive: outcome [10]

NCCc1cnc[nH]1
inactive: Potency [1] | outcome [2] | outcome [3] | Potency [4] | Potency [8] | Potency [9]

O=C1N(c2ccccc2)c2ccccc2C1(Cc1ccncc1)Cc1ccncc1
inactive: Potency [1] | outcome [2] | outcome [3] | Potency [4] | Potency [8] | Potency [9]

O=C(c1ccc(OCCN2CCCCC2)cc1)c1c(-c2ccc(O)cc2)sc2cc(O)ccc12
inactive: Potency [1] | outcome [2] | outcome [3] | Potency [4] | outcome [5] | Potency [8] | Potency [9]

O=c1c(-c2ccc(O)cc2)coc2cc(O)cc(O)c12
inactive: outcome [10] | Potency [1] | outcome [2] | max response [7] 0.177% and -1.16% | Potency [8] | Potency [9]
active: Potency [4] 8.2 µM

CN(C)CCC=C1c2ccccc2C=Cc2ccccc21
inactive: Potency [1] | outcome [2] | outcome [3] | Potency [4] | Potency [8] | Potency [9]

CC12CC3CC(C)(C1)CC(N)(C3)C2
inactive: Potency [1] | outcome [2] | outcome [3] | Potency [4] | Potency [8] | Potency [9]

Cn1cnc2c1c(=O)[nH]c(=O)n2C
inactive: Potency [1] | outcome [2] | outcome [3] | Potency [4] | outcome [5] | max response [7] 4.98% | Potency [8] | Potency [9]

CN1CCN(CCCN2c3ccccc3Sc3ccc(Cl)cc32)CC1
inactive: Potency [1] | outcome [2] | outcome [3] | Potency [4] | Potency [8] | Potency [9]

Cc1cn([C@H]2C[C@H](N=[N+]=[N-])[C@@H](CO)O2)c(=O)[nH]c1=O
inactive: outcome [10] | outcome [2] | outcome [3] | Potency [4] | outcome [5] | Potency [6] | max response [7] -2.6% | Potency [8] | Potency [9]

Cc1ccccc1N1C(=O)c2cc(S(N)(=O)=O)c(Cl)cc2NC1C (configuration not stated)
inactive: Potency [1] | outcome [2] | outcome [3] | Potency [4] | Potency [8] | Potency [9]

CC(C)Cc1ccc(C(C)C(=O)O)cc1 (configuration not stated)
inactive: Potency [1] | outcome [2] | outcome [3] | Potency [4] | outcome [5] | max response [7] 3.8% | Potency [8] | Potency [9]

COc1cc2nc(N(C)CCCNC(=O)C3CCCO3)nc(N)c2cc1OC (configuration not stated)
inactive: Potency [1] | outcome [2] | outcome [3] | Potency [4] | Potency [8] | Potency [9]

Nc1nc2c(ncn2COC(CO)CO)c(=O)[nH]1
inactive: Potency [1] | outcome [2] | outcome [3] | Potency [4] | Potency [8] | Potency [9]

COc1cc2nc(N3CCN(C(=O)C4COc5ccccc5O4)CC3)nc(N)c2cc1OC (configuration not stated)
inactive: Potency [1] | outcome [2] | outcome [3] | Potency [4] | Potency [8] | Potency [9]

Nc1c2c(nc3ccccc13)CCCC2
inactive: Potency [1] | outcome [2] | outcome [3] | Potency [4] | outcome [5] | Potency [6] | max response [7] -10.2% | Potency [8] | Potency [9]

NC(CO)C(=O)NNCc1ccc(O)c(O)c1O (configuration not stated)
inactive: Potency [1] | outcome [2] | outcome [3] | Potency [4] | Potency [8] | Potency [9]

C[C@H]1c2cccc(O)c2C(O)=C2C(=O)[C@]3(O)C(O)=C(C(N)=O)C(=O)[C@@H](N(C)C)[C@@H]3[C@@H](O)[C@@H]21
inactive: Potency [1] | outcome [2] | outcome [3] | Potency [4] | Potency [8] | Potency [9]

CC[C@@]1(O)C(=O)OCc2c1cc1n(c2=O)Cc2cc3c(CN(C)C)c(O)ccc3nc2-1
inactive: outcome [10]

OCCN(CCO)c1nc(N2CCCCC2)c2nc(N(CCO)CCO)nc(N3CCCCC3)c2n1
inactive: Potency [1] | outcome [2]

CS(=O)(=O)CCNCc1ccc(-c2ccc3ncnc(Nc4ccc(OCc5cccc(F)c5)c(Cl)c4)c3c2)o1
inactive: outcome [10]

CC1(CN2CCC(n3c(=O)[nH]c4ccccc43)CC2)OCc2ccccc2-n2cccc21 (configuration not stated)
inactive: outcome [10]

CNCCCC12CCC(c3ccccc31)c1ccccc12
inactive: Potency [1] | outcome [2] | outcome [3] | Potency [4] | Potency [8] | Potency [9]

O=C1c2c(O)ccc(O)c2C(=O)c2c(NCCNCCO)ccc(NCCNCCO)c21
inactive: outcome [10] | outcome [2] | outcome [3] | Potency [4] | Potency [8] | Potency [9]

Cc1cc(C(C)(C)C)cc(C)c1CC1=NCCN1
inactive: Potency [1] | outcome [2] | outcome [3] | Potency [4] | Potency [8] | Potency [9]

COc1ccc2[nH]cc(CCNC(C)=O)c2c1
inactive: outcome [2] | outcome [3] | Potency [4] | outcome [5] | Potency [6] | max response [7] -10.7% and -6.82% and 8.47% | Potency [8] | Potency [9]

CN(C)CCCN1c2ccccc2CCc2ccc(Cl)cc21
inactive: outcome [2] | outcome [3] | Potency [4] | Potency [8] | Potency [9]

Cc1cn([C@H]2C=C[C@@H](CO)O2)c(=O)[nH]c1=O
inactive: outcome [2] | outcome [3] | Potency [4] | outcome [5] | Potency [6] | max response [7] 6.12% and 3.59% and -11.2% | Potency [8] | Potency [9]

Cc1ccc(C(=O)Nc2ccc(S(=O)(=O)O)c3cc(S(=O)(=O)O)cc(S(=O)(=O)O)c23)cc1NC(=O)c1cccc(NC(=O)Nc2cccc(C(=O)Nc3cc(C(=O)Nc4ccc(S(=O)(=O)O)c5cc(S(=O)(=O)O)cc(S(=O)(=O)O)c45)ccc3C)c2)c1
active: Potency [8] 28.2 µM | Potency [9] 5.62 µM
inactive: Potency [1] | outcome [2] | outcome [3] | Potency [4]

Nc1ccn([C@H]2CC[C@@H](CO)O2)c(=O)n1
inactive: outcome [2] | outcome [3] | Potency [4] | outcome [5] | Potency [6] | max response [7] -1.33% and -0.56% | Potency [8] | Potency [9]

CN1CCN2c3ccccc3Cc3ccccc3C2C1 (configuration not stated)
inactive: outcome [2] | outcome [3] | Potency [4] | Potency [8] | Potency [9]

CN(Cc1cnc2nc(N)nc(N)c2n1)c1ccc(C(=O)N[C@@H](CCC(=O)O)C(=O)O)cc1
inactive: outcome [2] | outcome [3] | Potency [4] | outcome [5] | Potency [8] | Potency [9]
active: Potency [7] 44.7 nM

Cc1cnc(C(=O)NCCc2ccc(S(=O)(=O)NC(=O)NC3CCCCC3)cc2)cn1
inactive: Potency [1] | outcome [2] | outcome [3] | Potency [4] | Potency [8] | Potency [9]

Cn1c(=O)c2c(ncn2C)n(C)c1=O
inactive: outcome [2] | outcome [3] | Potency [4] | outcome [5] | Potency [6] | max response [7] 6.29% and 2.32% | Potency [8] | Potency [9]

NC(=O)OCC(COC(N)=O)c1ccccc1
inactive: Potency [1] | outcome [2] | outcome [3] | Potency [4] | Potency [8] | Potency [9]

NS(=O)(=O)c1cc2c(cc1Cl)NCNS2(=O)=O
inactive: outcome [2] | outcome [3] | Potency [4] | outcome [5] | Potency [6] | max response [7] 0.152% and 15.5% | Potency [8] | Potency [9]

C[C@](N)(Cc1ccc(O)c(O)c1)C(=O)O
inactive: outcome [2] | outcome [3] | Potency [4] | outcome [5] | max response [7] -0.408% | Potency [8] | Potency [9]

NCCCCCC(=O)O
inactive: Potency [1] | outcome [2] | outcome [3] | Potency [4] | Potency [8] | Potency [9]

CCOC(=O)C(C)(C)Oc1ccc(Cl)cc1
inactive: outcome [2] | outcome [3] | Potency [4] | outcome [5] | max response [7] -4.42% | Potency [8] | Potency [9]

CCCNCC(O)COc1ccccc1C(=O)CCc1ccccc1 (configuration not stated)
inactive: outcome [2] | outcome [3] | Potency [4] | Potency [8] | Potency [9]
